SMILES strings stand for the structures. A number with no mark means an inactive call. The rule behind the calls is not given here. Where only a bound is given, the exact number is not on record here.
Potency is the fitted concentration of half-maximal effect.

The assay relates to HIV-1 nucleocapsid protein NCp7 (binding to TG oligonucleotide). Nature of the assay: HIV Nucleocapsid (AID 346).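 Note: potency is for inhibitors that block NC binding and lower polarization.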 As to conditions: HIV-1 NC / fluorescein-TGTGTGTG probe, fluorescence polarization. The procedure:
NCGC Assay Overview: HIV-1 nucleocapsid protein (HIV-1 NC) is a small (6.5 kDa) basic zinc-finger protein which participates in packaging of viral genomic RNA. The spacing and metal-chelating residues (3 Cys, 1 His) of the Cys-X2-Cys-X4-His-X4-Cys Zn fingers are conserved among all known retroviruses (J. Med. Chem. 1998, 41, 1371-1381). HIV-1 NC was assayed for its binding to the consensus sequence single-stranded 5'-TGTGTGTG. […] High salt was included to increase the stringency of binding and inhibitor screen. Reducing agents and zinc were present to stabilize the nucleocapsid zinc-finger protein.
NCGC Assay Protocol Summary: Buffer. Hepes pH 7.5, 250mM NaCl, 1uM ZnCl2. 0.004% polyethylene glycol 20000. TCEP (100 uM) and 2-Mercaptoethanol (5 mM), added fresh the day of the experiment. Reagents/Controls. 10 nM TG4xF only in columns 3 and 4 as negative control. 10 nM TG4xF/100 nM HIV-1 NC in columns 1, 2, 5-48. Titration of control compound NSC-13778 (from 20 mM, then 1:2) pin-transferred to column 2. Assay Steps. Two uL of reagents were dispensed to 1536-well Kalypsys black plates. The plates were centrifuged for 1 min at 1000 rpm. Compounds and controls (20 nL) were transferred via Kalypsys PinTool. The plates were incubated for 1 hr at room temperature, and then read on ViewLux (Perkin-Elmer). High-throughput CCD imager using fluorescein polarization filter set and 45 seconds exposure time.
(In general: Fluorescence polarisation rises when a labelled molecule tumbles more slowly, as on binding a larger partner.)
`COc1ncc2nc(-c3ccc(Cl)cc3)c(=O)n(-c3ccccc3)c2n1`: the Potency was > 20 µM.
For the molecule `COC(=O)N1CCC2(CC1)CN(c1ccccn1)C2`, the Potency is > 20 µM.
Turning to `O=C(c1csnn1)N1CCC2(CCCN(c3ccccn3)C2)CC1`, the Potency is > 20 µM.
With `Cc1cccc(CNc2cc(-c3ccccc3C)ncn2)c1` the figure was > 20 µM; with `COc1ccc2[nH]cc(CCNc3ccnc(-c4c(C)noc4C)n3)c2c1`, > 20 µM.
With `COCC(=O)N1CCC2(CCCN(C(=O)Nc3ccc(OC)cc3)C2)CC1` the figure was > 20 µM; with `COC(=O)N1CCC2(CCCN(C(=O)Nc3ccccc3)C2)CC1`, > 20 µM; with `N#CCCn1c(=O)cnc2cnc(Nc3ccccc3)nc21`, > 20 µM.
Consider `O=c1c(-c2ccc(F)cc2)nc2cnc(N3CCOCC3)nc2n1Cc1ccc(F)cc1`, for which the Potency was > 20 µM.
As for `CN1CCN(c2ncc3ncc(=O)n(C4CC4)c3n2)CC1`, the Potency was > 20 µM.
To `CC(=O)NCCNc1ncnc2ccc(-c3ccc(C(=O)N(C)C)cc3)cc12` belongs > 20 µM; to `CCNc1ncc2nc(-c3ccc(OC)cc3)c(=O)n(-c3ccc(OC)cc3)c2n1`, > 4 µM.
With `CN1CCN(c2nc(-c3cccc(C#N)c3)nc3ccccc23)CC1` the figure was > 20 µM; with `CC(C)NC(=O)N1CC2(CCN(C(=O)c3cccn3C)CC2)C1`, > 20 µM.
`COc1cccc(-c2ccc3ncnc(NCc4cccs4)c3c2)c1`: the Potency is > 20 µM.
With `N#Cc1cccc(-c2cncnc2-n2ccnc2)c1` the figure was > 20 µM; with `CCNc1ncc2nc(-c3cccc(C#N)c3)c(=O)n(Cc3cccc(OC)c3)c2n1`, 17.7 µM; with `COc1ccc2[nH]cc(CCNc3cc(-c4ccccc4C(F)(F)F)ncn3)c2c1`, > 20 µM.
With `CC(C)CN1CC2(CCN(C(=O)c3csnn3)CC2)C1` the figure was > 20 µM.
To `c1ccc(CNc2nc(-c3ccc4c(c3)OCO4)nc3ccccc23)cc1` belongs > 20 µM; to `c1csc(CNc2nc(-c3ccc4c(c3)OCO4)nc3ccccc23)c1`, > 20 µM.
With `O=c1c(-c2ccc(Cl)cc2)nc2cncnc2n1Cc1ccc(F)cc1`, the Potency is > 20 µM.
With `O=C(Nc1ccccc1)N1CC2(CCN(C(=O)c3cnccn3)CC2)C1` the figure was > 20 µM.
On to `COc1cccc(-c2ccc3ncnc(NCc4cccnc4)c3c2)c1`, for which the Potency is > 20 µM.
On to `O=C(c1cc(C(F)(F)F)cc(C(F)(F)F)c1)N1CCC[C@@]2(CCN(c3ccccc3)C2)C1`, for which the Potency is > 20 µM.
With `COc1cccc(-c2nccc(NCc3ccc(OC)cc3OC)n2)c1` the figure was > 20 µM.
With `COc1ncc2nc(-c3cn(C)c4ccccc34)c(=O)n(CCc3ccccc3)c2n1` the figure was > 20 µM.
To `Cc1noc(C)c1C(=O)N1CCC2(CC1)CN(c1ncccn1)C2` belongs > 20 µM; to `COCCn1c(=O)c(C)nc2cnc(N3CCN(C)CC3)nc21`, > 20 µM.
Turning to `CNc1nc(-c2ccoc2)nc2ccccc12`, the Potency is > 20 µM.
To `COc1ccccc1-c1ccc2ncnc(NC3CC3)c2c1` belongs > 20 µM; to `O=C(c1ccncc1)N1CCC[C@@]2(CCN(c3cccc(-c4ccccc4)c3)C2)C1`, > 20 µM.
In the case of `O=c1c(-c2ccccc2)nc2cnc(Oc3cccc(Cl)c3)nc2n1C1CC1`, the Potency was > 20 µM.
To `O=c1c(-c2ccc(F)cc2)nc2cnc(Oc3cccc(Cl)c3)nc2n1C[C@H]1CCCO1` belongs > 20 µM.
To `CN(Cc1ccco1)c1cc(-c2ccc3c(c2)OCO3)ncn1` belongs > 20 µM.
Consider `CN(C)C(=O)c1ccc(-c2nc(-n3ccnc3)c3ccccc3n2)cc1`, for which the Potency is > 20 µM.
With `Cc1ccccc1-c1cc(N(C)C)ncn1` the figure was > 20 µM; with `CC(C)NC(=O)N1CC[C@@]2(CCCN(C(=O)c3cc(C(F)(F)F)cc(C(F)(F)F)c3)C2)C1`, > 20 µM; with `COc1cccc(-c2nc(NCCc3c[nH]c4ccc(OC)cc34)c3ccccc3n2)c1`, > 20 µM.
With `COc1ccccc1CN1CC[C@@]2(CCCN(S(C)(=O)=O)C2)C1` the figure was > 20 µM.

The record behind these values is PubChem BioAssay (NCATS).
